Sm TGR block = blocks Schistosoma mansoni thioredoxin glutathione reductase | Q962Y6 | purified TGR, DTNB reduction, TNB absorbance 405 nm | Potency, µM (top dose mostly 114 µM), inactives show at the top dose activity change, negative = inhibition, most hits filed as inhibitors | actives 3% (n = 360,000); active = well fitted inhibition curve with a large enough effect; inconclusive = small, poorly fitted or top-dose-only effect; inactive = no such curve, though single readings can be large or run the other way; also: potency is read from the fitted curve at half-maximal effect; % is scaled to controls: 0 for no effect and ±100 for the full control effect; nearly all actives have a fitted effect of over 60% in size
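First, TGR (20 nM dispensed) and NADPH were mixed with compound. Second, a 15 min room-temperature incubation followed. Third, further NADPH and then DTNB were added to start the reaction. Finally, TNB absorbance was monitored kinetically.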
FMDV inh = foot and mouth disease virus antiviral activity | AID 1159524 | actives 1.2% (n = 410,000) | FMDV antiviral cell-based qHTS | Potency, µM (series often up to 57.9 µM), for inactives: top-dose activity change, negative = inhibition, usual class: inhibitors; calls by dose curve; tested in HEK293T cells; also: read-out not given here; potency is read from the fitted curve at half-maximal effect; % is scaled to controls: 0 for no effect and ±100 for the full control effect; nearly all actives have a fitted effect of over 45% in size
Cycloheximide cs = affects cycloheximide protein synthesis inhibition readout, counter-screen; cell reporter, cycloheximide protein synthesis inhibition counterscreen; max response, %; actives 12% (n = 300,000); AID 2314; in the data active = max response mostly above about 13%, no sharp cut-off; inactive = mostly below about 14%; also: read at 38.3 µM for the half of the compounds with a filed dose; 0% is about no effect
Shiga inhibitor = inhibitors of Shiga toxin in Vero cells. actives 9.2% (n = 290,000). inhibition, % at 38.7 µM. Vero cells, Shiga toxin protein synthesis inhibition reporter; in the data active = inhibition mostly above about 28%, no sharp cut-off; inactive = mostly below about 43%; also: 0% is about no effect
Active calls of the source: *; ? = inconclusive; nt = no result given. Shown are actives, neighbours in structure and some others; about 12% of the full set was active somewhere.

SMILES | Sm TGR block | FMDV inh | Cycloheximide cs | Shiga inhibitor
CCOc1ccc(Br)cc1C(=O)N/N=C/c1cccnc1 | 1.6% | 13.5% | 4.0 | -3.9
COC(=O)C1=C(C)NC(=O)/C1=C\c1cccs1 | -23.9% | 9.0% | 1.4 | -2.4
Cc1ccc(N2C(=O)NC(=O)/C(=C\c3ccc(N4CCOCC4)cc3)C2=O)cc1 | ? | 0.0% | -1.0 | 9.7
CSCC[C@@H](C(=O)Nc1cccc(F)c1)N1Cc2ccccc2C1=O | -1.8% | 6.3% | nt | nt
O=C(COC(=O)Cc1ccc(F)cc1)Nc1ccc(Cl)cn1 | -6.5% | -0.7% | nt | nt
Cn1c(=O)c2[nH]c(CCCCCCCc3nc4ccccc4[nH]3)nc2n(C)c1=O | nt | 15.8µM* | nt | nt
NC(=O)c1ccc(CSc2nc3ccccc3s2)cc1 | 0.0% | 8.0% | 48.4* | 93.8*
CCOC(=O)c1c(C)c(/C=N/Nc2ccccc2)n(C)c1C | -24.7% | 23.0% | 13.1* | 30.5
O=C(COc1ccccc1)Nc1ccccc1F | 0.1% | 70.2% | 32.9* | nt
CC(=O)Nc1ccc(S(=O)(=O)N2CCN(c3ccc(C)c(C)c3)CC2)cc1 | 18.7% | -23.8% | nt | nt
COc1cc(C)ccc1OCCOc1c(Cl)cc(Cl)cc1Cl | -4.7% | -21.3% | -5.0 | -20.2
Cc1ccc(NC(=O)c2cc(N(C)C)ccc2[P+](=O)O)cc1 | -3.6% | nt | 83.7* | 104.8*
Cc1cc(C)cc(C(=O)NC(=S)Nc2ccc(Cc3ccncc3)cc2)c1 | -16.5% | ? | -1.3 | -7.6
COC(=O)c1ccccc1NC(=O)NCCc1ccccc1OC | -2.5% | 24.5% | 28.0* | 82.9*
COc1ccc(NC(=O)Nc2ccccc2F)c([N+](=O)[O-])c1 | 5.2% | 6.7% | 25.9* | 69.5*
CCc1ccc(Sc2cc(C(=O)NCCCN3CCC(C)CC3)c3ccccc3n2)cc1 | 2.7% | -20.2% | nt | nt
CCc1ccc(NC(=O)CC2C(=O)N(c3ccc(Cl)cc3)C(=O)N2C2CCCC2)cc1 (stereo not given) | 22.1% | 10.6% | 19.0 | 5.9
Cc1[nH]c2ccc(F)cc2c(=O)c1SC(F)(F)C(F)C(F)(F)F (stereo not given) | 9.2% | -21.3% | -1.7 | -11.6
CC(C)Cn1c(=O)c2ccccc2n2c(CCC(=O)NCc3ccccc3Cl)nnc12 | -3.9% | -10.7% | nt | nt
CCN(C(=O)c1cn(CC)c(=O)c2cc(OC)c(OC)cc12)c1ccc(C)c(C)c1 | -2.3% | -12.8% | nt | nt
Cc1cc(OCC(=O)N(C(C)C)C(C)C)ccc1Cl | -0.7% | ? | -1.0 | 9.2
Cc1ccc(C(=O)NNC(=O)c2ccc3ccccc3c2)cc1 | nt | 54.8% | nt | nt
Cc1ncsc1CCOC(=O)c1ccc([N+](=O)[O-])cc1 | -3.6% | -8.3% | 24.6* | 40.9*
O=CC(O)C(O)C(O)C(O)CO (stereo not given) | nt | nt | -7.7 | 1.3
CC(=O)c1ccc(NC(=O)Nc2cccc(Cl)c2)cc1 | -0.9% | 11.1% | 36.7* | 60.6*
SMILES | Sm TGR block | FMDV inh | Cycloheximide cs | Shiga inhibitor
COc1ccc(-c2noc(N3CCC(C(=O)N4CCN(c5ccccc5F)CC4)CC3)n2)cc1 | -10.9% | 11.2µM* | nt | nt
C#CCOCCOCCOCCNc1nc(N2CCN(C(=O)CCCCCCCCCCNC(=O)[C@@H](CCSC)n3cc(CCO)nn3)CC2)nc(N2CCN(C(=O)CCCCCCCCCCNC(=O)[C@H](CCCN=C(N)N)n3cc(C[C@@H](C)CC)nn3)CC2)n1 | 5.01µM* | ? | nt | nt
N=C1c2ccccc2CN1NC(=O)c1ccc(F)cc1 | 9.6% | nt | -3.0 | -4.5
COC(=O)c1ccc(NC(=O)C(=O)NCC2CCCO2)cc1 (stereo not given) | -5.8% | 42.6% | 0.4 | 13.4
O=C(COC(=O)c1n[nH]c2ccccc12)c1cc(F)ccc1F | 1.0% | -8.2% | 30.4* | 44.0*
COc1cccc(CNc2nccs2)c1O | 66.0% | 0.0% | 24.3* | nt
O=C(O)CCC(=O)NCCn1c(-c2ccccc2)csc1=Nc1ccccc1 | -11.9% | 17.2% | 18.8* | 48.6
O=C(O)CCn1cnc2onc(-c3ccccc3Cl)c2c1=O | -9.1% | 29.6% | nt | nt
Cc1cc(=O)[nH]c(NN=C2C3CC4CC(C3)CC2C4)n1 | 3.6% | -13.4% | 17.7* | 26.7
Cc1c(C(=O)N2CCC(Cc3ccccc3)CC2)sc2ncnc(NCc3ccccn3)c12 | nt | -29.2% | nt | nt
O=C(c1cc(-c2ccc(O)cc2)on1)N1CCc2ccccc2C1 | 1.7% | 34.0% | 4.7 | 45.5
COC(=O)c1ccc(NC(=O)C(C)Sc2nc(=O)cc(N)n2CCc2ccccc2)cc1 (stereo not given) | -9.8% | 4.2% | nt | nt
Cc1ccccc1NC(=O)NCCc1nc2ccccc2[nH]1 | 3.6% | -6.8% | -2.7 | 8.4
CCCOP(=O)(O)c1c([N+](=O)[O-])cc(C(F)(F)F)cc1[N+](=O)[O-] (tested in a mixture with another compound) | -12.1% | nt | 14.3* | 42.0
COc1cc(/C=N/NC(=O)c2cc(C3CC3)[nH]n2)ccc1O | -3.3% | 13.8% | 16.5* | 39.5
CCC(C)CCCCC(=O)N[C@@H](CCN)C(=O)N[C@H](C(=O)N[C@@H](CCN)C(=O)N[C@H]1CCNC(=O)C([C@@H](C)O)NC(=O)[C@@H](CCN)NC(=O)[C@H](CCN)NC(=O)[C@H](CC(C)C)NC(=O)[C@@H](CC(C)C)NC(=O)[C@H](CCN)NC1=O)[C@@H](C)O (stereo not given in full) | nt | nt | 6.1 | -12.3
Cn1c(CCNC(=O)c2ccco2)nc2cc(NC(=O)COc3ccc(Cl)cc3)ccc21 | -0.4% | -2.9% | nt | nt
COC(=O)C1=C(C)N(c2ccc(Cl)cc2)/C(=C/c2ccc(O)cc2)C1=O | nt | 25.1µM* | -0.9 | -1.8
CC1CN(c2ncnc3c2oc2ccccc23)CC(C)O1 (stereo not given) | 3.6% | 1.8% | 10.4 | 14.2
C/C(Cn1cnc([N+](=O)[O-])n1)=N\NC(=O)c1cccc(F)c1 | -29.2% | 39.2% | 25.4* | 96.4*
O=C(OCc1cc(=O)n2cc(Br)ccc2n1)C1COc2ccccc2O1 (stereo not given) | 6.2% | 3.2% | -1.0 | -2.3
CS(=O)(=O)Nc1ccc(C(=O)NCCSCc2c(F)cccc2Cl)cc1 | 10.7% | -13.5% | 1.5 | 2.4
COc1ccc(NC(=O)CCNC(=O)c2ccco2)c(OC)c1 | ? | 7.0% | 28.3* | 16.6
O=C(Nc1ccccc1NC(=O)c1ccc(F)cc1)c1ccc(F)cc1 | 3.5% | -4.1% | -4.3 | -3.1
CCN(CC)S(=O)(=O)c1cccc(NC(=O)Nc2cccc(C(F)(F)F)c2)c1 | -2.0% | 17.8µM* | 5.2 | -7.4
COCC(=O)n1nc(-c2ccccc2)nc1NCc1cccs1 | -2.5% | 61.3% | 33.2* | 62.6*
CCCC1=NN2C(=N)/C(=C\c3cc(C)n(Cc4ccccc4)c3C)C(=O)N=C2S1 | 8.3% | -13.8% | -0.7 | 3.3
O=C(O)CC1C(=O)NCCN1C/C=C/c1ccccc1 (stereo not given) | 39.8µM* | -4.4% | -4.3 | 6.2
COC(=O)c1ccc(N=c2sc(C(=O)OC)cc(=O)n2C)cc1 | 5.5% | 31.6µM* | -2.4 | -3.1

Screens deposited in PubChem by National Center for Advancing Translational Sciences (NCATS).
